This note sets out measurements from the supplement of paper PMC6331611.

± gives the standard deviation of the averaged measurements. Over roughly 1,600 compounds, “normalized intracellular growth (luminescence, IQM-normalized) in RAW264.7 macrophages” has its median near 1; the lowest 2% begin near 0.43. What follows is part of a selection rich in the lowest values, with near analogues and random picks from the rest.

The test system of the assay is Salmonella enterica serovar Typhimurium SL1344. Put plainly: normalized intracellular growth (luminescence, IQM-normalized) in RAW264.7 macrophages (fraction of plate interquartile mean); higher = more bacterial growth (less inhibition). Conditions: 10 µM.

Consider `CCCc1nc(C)c2c(O)nc(-c3cc(S(=O)(=O)N4CCN(CC)CC4)ccc3OCC)nn12`, for which the normalized intracellular growth runs as follows: (time point: T3 (3 h)) 0.997 ± 0.027; (time point: Tfinal (~6 h)) 0.899 ± 0.1.
On the same counts, the results for `CC(=O)N(c1onc(C)c1C)S(=O)(=O)c1ccc(N)cc1` are 0.951 ± 0.011 and 1.02 ± 0.17.
On the same counts, the results for `C[C@@H]1C[C@H]2[C@@H]3CCC4=CC(=O)C=C[C@]4(C)[C@@]3(F)[C@@H](O)C[C@]2(C)[C@@]1(O)C(=O)CO` are 1 ± 0.062 and 0.99 ± 0.075.
For `CC(=O)NCCCCCC(=O)O` the same measures were 0.997 ± 0.019 and 1.02 ± 0.17.
In the case of `O=S(=O)(O)CCSSCCS(=O)(=O)O`, the normalized intracellular growth runs as follows: (time point: T3 (3 h)) 1.02 ± 0.061; (time point: Tfinal (~6 h)) 0.986 ± 0.18.
For `CC(C(=O)O)c1ccc(CC2CCCC2=O)cc1` (stereo unspecified) the same measures were 1.05 ± 0.055 and 1.06 ± 0.064.
On the same counts, the results for `NC[C@@H]1CC[C@@H](N)[C@@H](O[C@H]2[C@H](O)[C@@H](O[C@H]3O[C@H](CO)[C@@H](O)[C@H](N)[C@H]3O)[C@H](N)C[C@@H]2N)O1` are 1.04 ± 0.023 and 0.976 ± 0.13.
On to `NCC(O)CC(=O)O` (stereo unspecified), for which the normalized intracellular growth is, setting by setting: (time point: T3 (3 h)) 0.966 ± 0.067; (time point: Tfinal (~6 h)) 1.03 ± 0.12.
On the same counts, the results for `CN1CCN(c2c(F)cc3c(=O)c(C(=O)O)cn4c3c2SCC4)CC1` are 0.982 ± 0.061 and 0.095 ± 0.094.
As to `CC1COc2c(N3CCN(C)CC3)c(F)cc3c(=O)c(C(=O)O)cn1c23` (stereo unspecified), the normalized intracellular growth is, setting by setting: (time point: T3 (3 h)) 0.856 ± 0.034; (time point: Tfinal (~6 h)) 0.134 ± 0.0023.
For `C[C@H]1COc2c(C3(N)CC3)c(F)cc3c(=O)c(C(=O)O)cn1c23`, the normalized intracellular growth amounted to 1.36 ± 0.11 (time point: T3 (3 h)) and 0.00812 ± 0.0004 (time point: Tfinal (~6 h)).
For `C[C@H]1COc2c(N3CCN(C)CC3)c(F)cc3c(=O)c(C(=O)O)cn1c23` the same measures were 1.245 ± 0.0094 and 0.00765 ± 0.001.
With `CCCCCCc1ccc(O)cc1O.Nc1c2ccccc2nc2ccccc12`, the normalized intracellular growth is 0.891 ± 0.014 (time point: T3 (3 h)) and 1.07 ± 0.012 (time point: Tfinal (~6 h)).
For `CC1(C)S[C@@H]2[C@H](N3C(=O)[C@@H](c4ccccc4)NC3(C)C)C(=O)N2[C@H]1C(=O)O` the same measures were 1 ± 0.031 and 0.974 ± 0.056.
On the same counts, the results for `COC(=O)/C=C/C(=O)OC` are 0.935 ± 0.047 and 0.937 ± 0.028.
For `O=C([O-])[C@H]1/C(=C/CO)O[C@@H]2CC(=O)N21.[Li+]` the same measures were 1.02 ± 0.099 and 0.812 ± 0.11.
As to `CN(C)c1cnccn1`, the normalized intracellular growth was 0.967 ± 0.046 (time point: T3 (3 h)) and 0.904 ± 0.32 (time point: Tfinal (~6 h)).
For `CSCC[C@H](NC(=O)[C@H](Cc1c[nH]c2ccccc12)NC(=O)CCNC(=O)OC(C)(C)C)C(=O)N[C@@H](CC(=O)O)C(=O)N[C@@H](Cc1ccccc1)C(N)=O` the same measures were 1 ± 0.04 and 0.827 ± 0.23.
Turning to `Cl.N=C(N)NCCC[C@H](N)C(=O)O`, the normalized intracellular growth worked out at 1.05 ± 0.065 (time point: T3 (3 h)) and 1.02 ± 0.092 (time point: Tfinal (~6 h)).
In the case of `NCC(=O)CCC(=O)O`, the normalized intracellular growth is, setting by setting: (time point: T3 (3 h)) 1.09 ± 0.029; (time point: Tfinal (~6 h)) 1.02 ± 0.042.
Take `Cc1nc(C)c(Cl)c(O)c1Cl`: the normalized intracellular growth (time point: T3 (3 h)) is 0.942 ± 0.035 and the normalized intracellular growth (time point: Tfinal (~6 h)) came to 1.16 ± 0.1.
For `C[C@]12CCC(=O)C=C1CC[C@@H]1[C@@H]2[C@@H](O)C[C@@]2(C)[C@H]1CC[C@]2(O)C(=O)COP(=O)(O)O` the same measures were 0.9812 ± 0.0046 and 0.999 ± 0.047.
Molecule `O=C(O)c1cc(O)c2c(c1)[C@H]([C@H]1c3cc(C(=O)O)cc(O)c3C(=O)c3c(O[C@@H]4O[C@H](CO)[C@@H](O)[C@H](O)[C@H]4O)cccc31)c1cccc(O[C@@H]3O[C@H](CO)[C@@H](O)[C@H](O)[C@H]3O)c1C2=O` had a normalized intracellular growth (time point: T3 (3 h)) of 0.957 ± 0.08 and a normalized intracellular growth (time point: Tfinal (~6 h)) of 0.961 ± 0.026.
